The values that follow come from PubChem BioAssay AID2685 (National Center for Advancing Translational Sciences (NCATS), 2010).

The campaign covered roughly 320,000 compounds. About 2,100 (0.66%) were called active. About 53% were inconclusive and are not listed. The sample holds actives, similar compounds and a random draw of the others, so the mix is not that of the screen. Calls follow the shape of the dose curve; as a rule, active = well fitted inhibition curve with a large enough effect in the signal ratio, with a control signal flat (not every such curve was filed as active); inconclusive = small, poorly fitted or top-dose-only effect, or effect the other way, or a change in a side signal; inactive = flat fitted curve, though single readings scatter; the % refers to the signal ratio.
Potency is read from the fitted curve at half-maximal effect.

The test is described as follows: qHTS Assay for Lipid Storage Modulators in Drosophila S3 Cells.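 As to cell number change: cells counted by Cell Tracker Red CMTPX staining in the red channel.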 As to lipid storage change, negative = inhibition: % is scaled to controls: 0 for no effect and ±100 for the full control effect. The conditions noted are these: BODIPY lipid droplet fluorescence, 18-24 h, cells fed with added oleic acid; cell number change: measured here: cell count max response; series mostly up to 46.1 µM; lipid storage change, negative = inhibition: at the top concentration. The gist of the method: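 Laser-scanning cytometry quantifies lipid droplet accumulation (500–530 nm total intensity; droplet/cell object ratio) in oleic acid-fed (400 uM added) Drosophila S3 cells treated with a concentration series. 20 uM Triacsin C defined 100% inhibition.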
For the compound `CCN(C(=O)CN1CCCCC1)c1c(N)n(Cc2ccccc2)c(=O)[nH]c1=O`, the “lipid storage change, negative = inhibition” value was -1.92% (inactive) and the cell number change was determined as 1.16%. For `CCC(=O)Nc1ccc(NC(=O)CSc2nnnn2-c2ccc3c(c2)OCCO3)cc1`, the compound was called inactive and the cell number change amounted to 5.29%.

Consider `CCN(CC)C(=O)CC(c1ccc(F)cc1)c1ccco1` (stereo not given), for which the “lipid storage change, negative = inhibition” value was 2.63% (inactive) and the cell number change is -17.4%. In the case of `CCNS(=O)(=O)c1ccc(Br)c(OC)c1`, the Potency was 25.9 µM (active) and the cell number change was -59.3%. As to `CN(C)c1ccc(/C=N/NC(=O)c2nnn(-c3nonc3N)c2CN(C)c2ccccc2)cc1`, the call was inactive and the cell number change is 24.5%.

As to `COc1ccc(CC(=O)Nc2c3c(nn2C(C)(C)C)CS(=O)(=O)C3)cc1OC`, the compound was classed as inactive and the cell number change was found to be 17%. Regarding `COc1ccccc1Nc1nn2c(=O)c3ccc(C(=O)NCc4cccnc4)cc3nc2s1`, the “lipid storage change, negative = inhibition” value is 14.8% (inactive) and the cell number change worked out at -12.9%. Taken in the same sequence, the figures for `Nc1[nH]nc2nc(N3CCOCC3)nc(-c3ccccc3)c12` were 0.177% (inactive) and -23.8%. Taken in the same sequence, the figures for `CCN(CC)CCNC(=O)c1cc(Br)c(N)cc1OC` were 1.26% (inactive) and 6.76%. With `CC(=O)Nc1cc(C(F)(F)F)ccc1N1CCOCC1`, the call was inactive and the cell number change is 3.32%.

As to `Cc1ccc(C(=O)C[n+]2cc(Br)cc(Br)c2)cc1[N+](=O)[O-]`, the “lipid storage change, negative = inhibition” value is 6.01% (inactive) and the cell number change was 11.3%. For `CCOc1ncccc1C(=O)OCC(=O)Nc1cc(S(=O)(=O)N(CC)CC)ccc1C` the same measures were -12% (inactive) and -5.2%. With `COc1ccccc1CNC(=O)c1ccc(C)s1`, the compound was classed as inactive and the cell number change is 2.24%.

`CC(=O)NNC(=S)NCCc1ccccc1`: the “lipid storage change, negative = inhibition” value was 6.36% (inactive) and the cell number change is 6.47%. Taken in the same sequence, the figures for `COc1cc(C(c2sc3ncnn3c2O)N2CCN(c3ccccc3F)CC2)cc(OC)c1OC` (stereo not given) were 1.93% (inactive) and 14.8%. Take `CCN(CC)CCC(c1ccc(N(C)C)cc1)c1c(OC)cc(OC)c2c(-c3ccccc3)cc(=O)oc12` (stereo not given): the “lipid storage change, negative = inhibition” value was 6.17% (inactive) and the cell number change stood at -6.71%. `N#C/C(=C\c1ccc(-c2ccc(F)cc2)o1)C(=O)Nc1nc(-c2cccs2)cs1`: the “lipid storage change, negative = inhibition” value is -27.8% (inactive) and the cell number change was found to be -13%. For `Cc1ccc(CSCCNS(=O)(=O)c2ccc([N+](=O)[O-])cc2)cc1`, the “lipid storage change, negative = inhibition” value was 15.8% (inactive). Take `O=C(Nc1ccc(Cl)cc1)NN1CC(=O)N(c2cccc(C(F)(F)F)c2)CC1=O`: the “lipid storage change, negative = inhibition” value was -5.06% (inactive) and the cell number change is -8.1%.

For the compound `COC(=O)/C=C1\SC(=Nc2ccccc2)NC1=O`, the “lipid storage change, negative = inhibition” value was -66.9% (inactive) and the cell number change is 10.6%. On to `CCCCOc1ccc(-c2nnc(-c3cc[n+](C)cc3)o2)cc1`, for which the call was inactive and the cell number change was 0.955%.

Regarding `O=C(O)C1CC=CCC1C(=O)Nc1cccc(F)c1` (stereo not given), the “lipid storage change, negative = inhibition” value was -11.4% (inactive). With `O=C(NCC1CCCC(CNC(=O)Nc2ccc(Cl)cn2)C1)Nc1ccc(Cl)cn1` (stereo not given), the Potency was 0.082 µM (active) and the cell number change amounted to -15.8%.

Take `O=C(CN1CCc2ccccc21)NC(=O)NCc1ccccc1`: the result was inactive.

As for `CCOc1ccccc1N(CC(=O)NCc1ccco1)C(=O)CCC(=O)Nc1nccs1`, the Potency is 2.59 µM (active) and the cell number change is -1.71%.

`COc1ccc(NC2CC(=O)N(c3cccc(C)c3)C2=O)cc1` (stereo not given): the “lipid storage change, negative = inhibition” value was 11.1% (inactive) and the cell number change is -0.809%. In the case of `O=C(COC(=O)c1cccs1)Nc1ccccc1Cl`, the Potency was 16.4 µM (active) and the cell number change was 2.94%.

In the case of `CS(=O)(=O)N1N=C(c2ccccc2)CC1c1cccs1` (stereo not given), the “lipid storage change, negative = inhibition” value was 0.108% (inactive) and the cell number change was determined as -4.84%. As to `S=C(NCc1cccc(Cl)c1)NCc1ccco1`, the “lipid storage change, negative = inhibition” value is -19.9% (inactive) and the cell number change is 29.3%. In the case of `Nc1ccccc1-c1ccccc1N`, the “lipid storage change, negative = inhibition” value is 17.3% (inactive) and the cell number change was determined as 12.1%. Taken in the same sequence, the figures for `CCOc1ccccc1OCCCNCc1ccccc1` were 26.7% (inactive) and 2.07%.

On to `O=C(NC(Cc1ccccc1)C(=O)O)/C(=C/c1ccc(Cl)cc1)NC(=O)c1ccccc1` (stereo not given), for which the “lipid storage change, negative = inhibition” value is -3.15% (inactive) and the cell number change is 1.96%.

As to `COC(=O)c1ccc(C(=O)OCCCc2nc3ccc(N)cc3[nH]2)cc1`, the result was inactive and the cell number change is 2.42%.

As for `Cc1cc(=O)n2nc(N3CCCC(C(=O)N4CCN(C)CC4)C3)sc2n1` (stereo not given), the “lipid storage change, negative = inhibition” value was 2.59% (inactive) and the cell number change was -3.39%.

For the compound `COc1ccc(NC(=O)COC(=O)Cc2cccs2)cc1OC`, the result was inactive and the cell number change amounted to -0.769%. Take `CCn1cc(C2=NOC(C(=O)Nc3ccc4c(c3)OCO4)C2)c(C)n1` (stereo not given): the Potency is 7.31 µM (active) and the cell number change is -25.4%. Consider `CC1(C)CC(=O)C=C(NCCc2ccc(S(N)(=O)=O)cc2)C1`, for which the Potency was 29.1 µM (active) and the cell number change was 7.43%. For `NC(=O)c1c(NC(=O)c2ccccc2F)sc2c1CCCC2` the same measures were 1.64 µM (active) and -10.7%. Turning to `CC(=O)c1sc2nsc(SCCN3CCCC3)c2c1N`, the “lipid storage change, negative = inhibition” value was -4.12% (inactive) and the cell number change stood at 7.13%. Taken in the same sequence, the figures for `CCCCC[C@H](O)/C=C/[C@@H]1[C@@H](C/C=C\CCCC(=O)OC)[C@@H](O)C[C@H]1O` were 1.11% (inactive) and 2.9%. Taken in the same sequence, the figures for `COC(=O)c1ccc(CSc2nnc(N)s2)cc1` were 21.3% (inactive) and 1.22%.

Regarding `CCOC(=O)N1CCN(C(=O)c2oc3ccc(S(=O)(=O)N4CCCCC4)cc3c2C)CC1`, the outcome was inactive. Regarding `Clc1ccc(C2=CSC3=Nc4cccc5cccc(c45)N23)cc1`, the Potency is 0.13 µM (active) and the cell number change is -10.2%. Regarding `CCN(c1ccccc1)S(=O)(=O)c1cc2c(cc1C)n(C)c(=O)c(=O)n2C`, the Potency was 8.2 µM (active) and the cell number change was -9.51%. In the case of `CC1=CC2=NC(=O)/C(=C\c3ccc(-c4ccc(Cl)cc4)o3)C(=N)N2O1`, the “lipid storage change, negative = inhibition” value is -14% (inactive) and the cell number change is 5.59%. Taken in the same sequence, the figures for `NS(=O)(=O)c1ccc(CNC(=O)/C=C/c2ccccc2)cc1` were -14.1% (inactive) and 2.48%. In the case of `N=c1c(C(=O)NCCc2ccccc2)cc2c(=O)n3ccccc3nc2n1Cc1ccco1`, the Potency is 0.82 µM (active) and the cell number change was -1.35%.
